{
  "source": "PubChem BioAssay AID2283131",
  "about": "(EPA ToxCast)",
  "note": "Records with an inconclusive call do not appear. Calls of active or inactive are those of the source. The calls were made as follows: active = hit-call score of the fitted dose curve at least 0.9, where 1 is the maximum; inconclusive = response in the unintended direction; inactive = score below 0.9.",
  "data": [
    {"target": "human Bruton's Tyrosine Kinase (BTK), BTK (gene 695) (UniProt Q06187)", "sequence (Q06187 whole entry, looked up)": "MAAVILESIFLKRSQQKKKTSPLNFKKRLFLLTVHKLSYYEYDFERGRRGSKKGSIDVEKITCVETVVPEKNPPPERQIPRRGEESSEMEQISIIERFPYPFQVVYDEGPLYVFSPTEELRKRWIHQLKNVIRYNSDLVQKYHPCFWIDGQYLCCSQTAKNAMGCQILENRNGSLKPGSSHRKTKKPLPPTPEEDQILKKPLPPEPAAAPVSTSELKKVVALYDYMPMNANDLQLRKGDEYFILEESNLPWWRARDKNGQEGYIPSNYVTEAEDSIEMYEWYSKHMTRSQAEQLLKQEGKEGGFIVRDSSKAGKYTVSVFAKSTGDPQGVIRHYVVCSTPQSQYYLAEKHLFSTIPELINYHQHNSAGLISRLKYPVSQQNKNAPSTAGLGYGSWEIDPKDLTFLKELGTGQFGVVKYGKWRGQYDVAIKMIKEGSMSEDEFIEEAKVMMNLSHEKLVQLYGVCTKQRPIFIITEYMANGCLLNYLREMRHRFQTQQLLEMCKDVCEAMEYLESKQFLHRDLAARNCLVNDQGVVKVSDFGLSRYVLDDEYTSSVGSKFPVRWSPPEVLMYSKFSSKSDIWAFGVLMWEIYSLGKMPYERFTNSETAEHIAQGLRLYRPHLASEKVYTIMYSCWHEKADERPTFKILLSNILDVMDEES", "assay": "NVS_ENZ_hBTK: NovaScreen (NVS) Enzymatic Assay for human Bruton's Tyrosine Kinase (BTK)", "protocol": "NVS_ENZ_hBTK is a biochemical, single-readout assay that uses extracted gene-proteins in a cell-free assay. Measurements were taken 1 hour after chemical dosing in a 96-well plate.NVS_ENZ_hBTK is one of one assay component(s) measured or calculated from the NVS_ENZ_hBTK assay. It is designed to make measurements of enzyme activity, a form of enzyme reporter, as detected with fluorescence intensity signals by Fluorescence and electrophoretic mobility shift technology.Data from the assay component NVS_ENZ_hBTK was analyzed into 1 assay endpoint. This assay endpoint, NVS_ENZ_hBTK, was analyzed in the positive analysis fitting direction relative to DMSO as the negative control and baseline of activity. Using a type of enzyme reporter, loss-of-signal activity can be used to understand changes in the enzymatic activity as they relate to the gene BTK. Furthermore, this assay endpoint can be referred to as a primary readout, because this assay has produced multiple assay endpoints where this one serves a enzymatic activity function. To generalize the intended target to other relatable targets, this assay endpoint is annotated to the kinase intended target family, where the subfamily is non-receptor tyrosine kinase.\nBinding assays used specific radioligands (tritiated, iodinated) with non-radioactive competitive displacement ligands in agonist or antagonist protocols (as indicated) and various reference compounds and inhibitors to titrate specific binding to receptors and transporters. Most enzyme assays (CYPs, kinases, phosphatases, proteases, HDACs) used recombinant protein and specific substrates (fluorescence mostly, some colorimetric and radioactive) and inhibitors, followed by a biochemical separation of substrate and product. All assays for the biochemical HTS were initially run in duplicate at a single concentration (10 uM for CYP450 assays and 25 uM for all others). […] Each assay was run with positive and negative controls, and concurrent controls on every plate. The follow-up (secondary) screen tested active chemical-pairs in concentration series, as well as a few additional assays not tested in the primary screen, some selected negative inactives, and several cases re-run in the concentration series for confirmatory purposes.", "values": [
      {"smiles": "O=[N+]([O-])/N=C1\\NCCN1Cc1ccc(Cl)nc1", "outcome": "inactive"},
      {"smiles": "CCCOc1nn(C(=O)NS(=O)(=O)c2ccccc2C(=O)OC)c(=O)n1C", "outcome": "inactive"},
      {"smiles": "O=S(=O)(O)C(F)(F)C(F)(F)C(F)(F)C(F)(F)C(F)(F)C(F)(F)C(F)(F)C(F)(F)F", "AC50": "17.4 µM (active)"},
      {"smiles": "N#Cc1c(Cl)c(Cl)c(Cl)c(C#N)c1Cl", "outcome": "inactive"},
      {"smiles": "Fc1ccc(Oc2ccnc3cc(Cl)cc(Cl)c23)cc1", "outcome": "inactive"},
      {"smiles": "CNC(=O)Oc1cccc2c1OC(C)(C)O2", "outcome": "inactive"},
      {"smiles": "O=C(O)C(F)(F)C(F)(F)C(F)(F)C(F)(F)C(F)(F)C(F)(F)C(F)(F)F", "outcome": "inactive"},
      {"smiles": "S=C1NCCN1", "outcome": "inactive"},
      {"smiles": "Cc1ccccc1CO[C@@H]1C[C@@]2(C(C)C)CC[C@]1(C)O2", "outcome": "inactive"}
    ]}
  ]
}
